Compounds without any hit were thinned out: in the full panel of roughly 83,000, 20% have a hit.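 The test compound was applied at a single concentration to cells in 96-well plates for 48 hours, and percent growth was recorded.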 Activity calls are given as the source filed them. How the source made its calls: active means growth percent below 10; inactive means the rest.
test system: MDA-MB-231 breast; test: NCI-60 one-dose screen, 48 h (100 = growth as untreated, 0 = no growth, -100 = all killed); conditions: 10 µM unless noted

| Structure (SMILES) | growth |
| --- | --- |
| O=C(NCc1ncc[nH]1)c1ccc(-c2nc3ccc4[nH]ncc4c3c3c2CCCC3)cc1 | 10% (active) |
| Cc1c(Cl)cccc1S(=O)(=O)Nc1ccc2c(c1)C(=O)N(C1CCC(=O)NC1=O)C2=O (stereo not given) | 46.8% (inactive) |
| COC(=O)C1(C)CCC[C@]2(C)[C@H]3C[C@H]4C(C(C)C)=C[C@]3(CC[C@@H]12)[C@H]1[C@@H]4[C@@H](OC(=O)c2ccco2)CC[C@@H]1OC(=O)c1ccco1 (stereo not given in full) | 101% (inactive) |

test system: SF-268 CNS; test: as above; conditions: 10 µM unless noted

| Structure (SMILES) | growth |
| --- | --- |
| CCC(CC)N1C(=O)/C(=c2\sc3n(c2=O)NC2C(N=3)N(CC)C(=O)N2CC)c2ccccc21 (stereo not given) | 63.4% (inactive) |
| CN1CCN(c2ccc(/C=N/Nc3nc4ccccc4c(=O)n3-c3ccccc3)cc2)CC1 | 90.7% (inactive) |
| CC1=NC2=NC(=O)/C(=C3/N=C(C)C=C(c4ccccc4)N3N)NN2C(c2ccccc2)=C1 | 103% (inactive) |
| Nc1ncc(-c2ccc3ncnc(N4CCc5cc(F)c(F)cc54)c3c2)cn1 | 29.5% (inactive) |
| COc1ccc(Oc2ccc(/C=N/NC(=O)CSc3nc4ccccc4c(=O)n3-c3ccc(Cl)cc3)cc2)cc1 | 57.9% (inactive) |
| COc1ccc2c(c1)Oc1nc(N)c(C#N)c(N)c1C2Sc1ccc(C)cc1 (stereo not given) | 50% (inactive) |
| CC(=O)C1=C(C)NC(NN)=NC1c1cccc(Cl)c1 (stereo not given) | 103% (inactive) |
| O=C(NNc1nc2cc(F)ccc2n2c(CO)ccc12)c1cnccn1 | 20.3% (inactive) |
| NC(N)=Nc1ccc(Oc2cccc(NC(N)=Nc3ccc(Br)cc3)c2)cn1 | 28.2% (inactive) |
| CCOC(=O)C1=NNC(c2ccc(Cl)cc2)C1C(=O)N1C(=S)NC(=O)C1CC(C)C (stereo not given) | 98.3% (inactive) |
| CC/C(=C/c1c(O)cccc1OC)c1ccc2c(OC)cccc2[o+]1 | 100% (inactive) |
| Cn1ccnc1C(=O)/C=C/c1ccc(CNC(=O)c2ccc(Cl)cc2)cc1 | 10.1% (inactive) |
| COc1c(N2CC3CCCNC3C2)c(F)cc2c(=O)c(C(=O)N/N=C/c3ccc(F)cc3)cn(C3CC3)c12 (stereo not given) | 82.9% (inactive) |
| CN(C)CCNC(=O)c1ccc(-c2nc3ccc4[nH]ncc4c3c3c2CCC3)cc1 | -8.73% (active) |
| C=C(C=O)[C@@H]1CC[C@]2(COC(C)=O)CC[C@]3(C)C(CC[C@@H]4[C@@]5(C)CC[C@H](OC(C)=O)C(C)(C)[C@@H]5CC[C@]43C)[C@@H]12 (stereo not given in full) | 6.02% (active) |
| COc1c(N2CC3CCCNC3C2)c(F)cc2c(=O)c(C(=O)N/N=C/c3c[nH]c4ccccc34)cn(C3CC3)c12 (stereo not given) | 91.9% (inactive) |

| Structure (SMILES) | growth |
| --- | --- |
| COc1cc(C2N=C(NNc3ccccc3)NC(C)=C2C(C)=O)ccc1O (stereo not given) | 86.3% (inactive) |
| CCCCCc1ccc(S(=O)(=O)Nc2cccc(-c3csc(NC(=O)CNCCN(C)C)n3)c2)cc1 | 78.6% (inactive) |
| CCCCCc1ccc(S(=O)(=O)Nc2cccc(-c3csc(NC(=O)CCCCCN4CCN(CCO)CC4)n3)c2)cc1 | 83.2% (inactive) |
| CS(=O)(=O)Nc1cc(-c2ccc3ncc(C#N)c(NCc4ccccc4O)c3c2)cnc1Cl | 6.44% (active) |
| CC(=O)N1C(=S)NC(=O)C1CC(C)C (stereo not given) | 102% (inactive) |
| COc1cc(/C=C2\C(=O)Nc3ccccc32)ccc1OCc1ccc(Cl)cc1 | 98.6% (inactive) |
| COc1cc2oc(-c3cccc(NC(=O)c4cc(N)ccc4Cl)c3)cc(=O)c2c(OC)c1OC | 98.2% (inactive) |
| COc1ccc(Cn2cc3c(c2-c2cc(OC)c(OC)c(OC)c2)CCc2c(CN4CCCC4)noc2-3)cc1 | 46.5% (inactive) |
| CCCCCc1ccc(S(=O)(=O)Nc2cccc(-c3csc(NCCN4CCN(C)CC4)n3)c2)cc1 | 80.9% (inactive) |
| CCC1=Cc2cc(OC)ccc2OC12C=Cc1cc(OC)ccc1O2 (stereo not given) | 39.2% (inactive) |
| CCCCCc1ccc(S(=O)(=O)Nc2cccc(-c3csc(NC(=O)CCCCCN4CCN(C)CC4)n3)c2)cc1 | 67.5% (inactive) |
| N#Cc1cnc2ccc(-c3cnc4[nH]ncc4c3)cc2c1N1CCc2cc(F)c(Cl)cc21 | 8.85% (active) |
| CC(C)C[C@@H]1N[C@@]2(C(=O)Nc3ccccc32)[C@@H](c2ccc(F)cc2)[C@@H]1C(=O)c1ccc(O)cc1 | 88.7% (inactive) |
| O=C(NNc1nc2cc(F)cc(F)c2n2cccc12)c1cnccn1 | 21.9% (inactive) |
| O=C(NNc1nc2cc(F)c(F)cc2n2cccc12)c1cnccn1 | 32.5% (inactive) |
| O=C(CNc1nc(-c2cccc([N+](=O)[O-])c2)cs1)Nc1cccc([N+](=O)[O-])c1 | -4.97% (active) |

Reference: PubChem BioAssay (NCI)
